HT1080 IDH1KD tx: kills HT-1080 cells with IDH1 knockdown | HT-1080 IDH1 knockdown viability, ATP luminescence, 48 h | AID 686971 | Potency, µM (series often up to 46.1 µM), most hits filed as cytotoxic | hit rate 2% among 360,000
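Assay cells: HT-1080 with IDH1 knockdown, 750 per well, RPMI/5% FBS. Exposure: 48 h at 37 °C following 2 h pre-incubation. Read: CellTiter-Glo luminescence; fitted concentration-response, curve class assigned.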
HT1080-NT tox: kills 2HG-producing HT-1080-NT fibrosarcoma cells; HT-1080-NT fibrosarcoma viability, CellTiter-Glo ATP luminescence, 48 h; Potency, µM (highest dose often 46.1 µM), most hits filed as cytotoxic; hit rate 1.6% among 360,000;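 note: NT is the 2HG producing partner of a matched IDH1 knockdown line; nearly all actives have a fitted effect of over 55% in size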
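Toxicity toward the 2HG-producing NT line was scored as %Activity, normalised to DMSO and no-cell wells, from CellTiter-Glo luminescence after 48 hours' treatment.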
HepG2 tox-1: kills HepG2 cells in TGF-b inhibitor counter-screen. hit rate 0.76% among 410,000. HepG2 CAGA-GFP viability, ATP luminescence, 18 h. AID 588856. Potency, µM (highest dose often 46.1 µM), hits mostly cytotoxic
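CellTiter-Glo luminescence gave cytotoxicity after 18 hours at 37 degrees C. The cells were HepG2 CAGA-GFP in 1% FBS DMEM, stimulated with 500 pg/mL TGF-beta after compound addition. %Activity was normalised to no-cell wells (complete cell-killing) and DMSO (no toxicity), and curves were fitted and classified.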
TGFb SMAD3 inh: inhibitors of TGF-b signaling | HepG2 CAGA-GFP TGF-b/SMAD3 reporter, GFP fluorescence, 18 h; TGF-beta stimulated, 500 pg/mL final | Potency, µM (highest dose often 46.1 µM), actives largely listed as inhibitors | hit rate 1.2% among 410,000; note: nearly all actives have a fitted effect of over 65% in size
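HEPG2 CAGA-GFP reporter cells (1000/well, DMEM with 1% FBS) received compounds, then recombinant TGF-beta at 500 pg/mL final for 18 hours at 37 degrees C. Per-cell GFP summed per well was normalised to unstimulated and stimulated DMSO controls before curve fitting.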
TDP1 cell CPT: growth inhibition of DT40 Tdp1-/-;hTDP1 cells with camptothecin (screen for TDP1 inhibitors); chicken DT40 Tdp1-/-;hTDP1 cells + 20 nM CPT, ATP luminescence, 48 h; Potency, µM (doses to about 46.2 µM), hits mostly inhibitors; hit rate 12% among 420,000; AID 686979; note: nearly all actives have a fitted effect of over 55% in size
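Chicken DT40 Tdp1-/- cells complemented with human TDP1, 400 cells/well, exposed to compounds plus 20 nM camptothecin for at least 48 h at 37 C; viability read as ATP content by CellTiter-Glo luminescence.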
TDP1 cell noCPT: qHTS for Inhibitors of human tyrosyl-DNA phosphodiesterase 1 (TDP1): qHTS in cells in absence of CPT; DT40 Tdp1-/- hTDP1 cells, no CPT, ATP luminescence, 48 h; Potency, µM (highest dose often 46.2 µM), most hits filed as inhibitors; hit rate 15% among 420,000; note: nearly all actives have a fitted effect of over 55% in size
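Readout: luminescence from CellTiter-Glo after 30 min in the dark at RT. Cells: DT40 Tdp1-/- with stable hTDP1, 400/well. Exposure: compounds alone, ≥48 hr, 37 °C.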
TGFb CAGA inh: confirmation of TGF-b signaling inhibitors in HepG2 reporter cells. shares compounds with TGFb SMAD3 inh. HepG2 CAGA-GFP TGF-b reporter, GFP fluorescence, 18 h; cells stimulated with TGF-beta, 500 pg/mL. Potency, µM (top dose mostly 46.1 µM), actives largely listed as inhibitors. hit rate 63% among 1,600; note: nearly all actives have a fitted effect of over 65% in size
HepG2 tox-2: HepG2 cytotoxicity, TGF-b inhibitor counterscreen; shares compounds with TGFb SMAD3 inh; HepG2 CAGA-GFP viability, ATP luminescence, 18 h; cells stimulated with TGF-beta, 500 pg/mL; Potency, µM (doses to about 46.1 µM), usual class: inhibitors; hit rate 27% among 1,600; AID 720535; note: nearly all actives have a fitted effect of over 70% in size
TGFb CCL64 inh: orthogonal confirmation of TGF-b inhibitors in CCL64 cells; hit rate 41% among 1,600; AID 720536; Potency, µM (doses to about 46.1 µM), usual class: inhibitors; CCL64 CAGA-GFP reporter, TGF-b stimulated, GFP fluorescence, 18 h; shares compounds with TGFb SMAD3 inh; note: nearly all actives have a fitted effect of over 65% in size
COP TGFb inh: validation of TGF-b inhibitors in HepG2 COP promoter reporter; shares compounds with TGFb SMAD3 inh; HepG2 COP-GFP TGF-b reporter, GFP fluorescence, 18 h; cells stimulated by added recombinant TGF-beta; Potency, µM (top dose mostly 46.1 µM), actives largely listed as inhibitors; hit rate 3% among 1,600; note: nearly all actives have a fitted effect of over 70% in size
A number is an active result; n = inactive; u = inconclusive; x = not tested or not shown. This is a sample that favours compounds with a hit; in the whole collection about 17% have one here. Calls come from the whole dose curve; as a rule, active = well fitted curve in the direction sought with a large enough effect; inconclusive = small, poorly fitted or top-dose-only effect, or another doubt; inactive = no such curve, though single readings can be large; an effect the other way counts as inactive or inconclusive.

SMILES	HT1080 IDH1KD tx	HT1080-NT tox	HepG2 tox-1	TGFb SMAD3 inh	TDP1 cell CPT	TDP1 cell noCPT	TGFb CAGA inh	HepG2 tox-2	TGFb CCL64 inh	COP TGFb inh
CCc1noc(C)c1C(=O)Nc1nc(-c2ccc(Cl)cc2Cl)cs1	n	n	n	11µM	18µM	18µM	15µM	15µM	u	n
Cc1cccc(CS(=O)(=O)c2ncc(Cl)c(C(=O)Nc3c(C)cccc3C)n2)c1	15µM	u	10µM	6.3µM	3.7µM	4.1µM	4.6µM	9.2µM	4.6µM	u
CN1CCc2c(sc(NC(=O)c3ccc([N+](=O)[O-])o3)c2C(N)=O)C1	0.58µM	6.5µM	n	1.8µM	1.6µM	3.7µM	0.58µM	2.3µM	u	n
O=C(Nc1csc([N+](=O)[O-])c1)Nc1ccccc1Cl	u	u	n	12.6µM	20.6µM	23.1µM	16.4µM	u	u	n
COc1ccccc1CNC(=O)C(Cc1c[nH]c2ccccc12)NC(=O)OCc1ccccc1 (stereo unspecified)	n	n	n	11µM	u	18µM	u	u	u	n
O=C(NC(Nc1nc2ccc([N+](=O)[O-])cc2s1)(C(F)(F)F)C(F)(F)F)c1cccnc1	13µM	9.2µM	n	3.2µM	3.7µM	2.3µM	4.1µM	1.6µM	5.8µM	n
Cc1ccccc1CCNC(=O)c1ccc(Cl)c(S(=O)(=O)N2CC(C)OC(C)C2)c1 (stereo unspecified)	n	n	n	10µM	18µM	u	16µM	u	u	n
CC(C)(C)NC(=S)N1CCC2CC1c1cc(-c3ccc4c(c3)OCO4)ccc12 (stereo unspecified)	n	n	n	n	u	u	x	x	x	x
O=C(Nc1ccccc1)Nc1nnc(CSCc2ccccc2Cl)s1	u	u	n	7.9µM	21µM	u	u	n	u	n
Cc1cc(S(=O)(=O)c2ccc(Cl)cc2)nc(S(=O)(=O)c2ccc(Cl)cc2)c1C#N	6.51µM	u	n	7.08µM	0.651µM	0.651µM	5.8µM	18.4µM	1.84µM	18.4µM
CC(=O)Oc1ccc(N(C(C)=O)S(=O)(=O)c2cccs2)c2ccccc12	18µM	u	n	10µM	12µM	u	u	n	u	n
CCC(c1nnnn1-c1ccc2c(c1)OCCO2)N1CCN(C(C)=O)CC1 (stereo unspecified)	n	n	x	x	n	n	x	x	x	x
CC(=O)Nc1ccc(S(=O)(=O)Nc2ccc(-n3cnnn3)cc2)cc1	n	n	n	n	n	u	x	x	x	x
CCOC(=O)c1ccc(NC(=O)CCc2c(C)nc3nc[nH]n3c2=O)cc1	x	x	n	n	n	n	x	x	x	x
CC(=O)c1ccc(-c2cnc3c(NC=O)cc(-c4ccccc4Oc4ccccc4)cn23)cc1	u	u	n	11µM	u	21µM	u	n	u	n
Cc1ccc(C2(c3ccc(C)cc3)CC2C(=O)Nc2ccc([N+](=O)[O-])cc2O)cc1 (stereo unspecified)	16µM	21µM	11µM	4µM	3.7µM	2.6µM	5.8µM	8.2µM	7.3µM	u
Cc1oc(-c2cccc(Cl)c2)nc1CN1CCCC(C(=O)NCCc2ccc(Cl)cc2)C1 (stereo unspecified)	x	x	n	n	u	u	x	x	x	x
O=C(Nc1cccc(F)c1)c1cccc2c1C(=O)N(C1CCCCC1)C2	n	n	n	n	n	n	x	x	x	x
O=[N+]([O-])c1cccc(N=Nc2ccc(O)cc2O)c1	5.8µM	u	n	2.5µM	3.3µM	5.2µM	12µM	8.2µM	5.8µM	n
CCCc1nnc(NC(=O)C(CC)OC(=O)c2cc(C)nc3ccccc23)s1 (stereo unspecified)	n	n	n	u	n	u	u	n	n	n
CC(C)NC(=O)N(C)C[C@H]1Oc2ccc(NS(=O)(=O)c3ccc(Cl)cc3)cc2CC(=O)N([C@@H](C)CO)C[C@@H]1C	n	n	n	u	n	n	n	n	n	n
Cn1c(SCc2ccc(F)cc2)nc2ccc(C(=O)NCc3ccc(Cl)cc3)cc21	x	x	n	u	u	u	x	x	x	x
O=S(=O)(c1cc(F)ccc1F)N1CCN(c2ncnc3ccccc23)CC1	u	u	n	13µM	2.3µM	2.1µM	8.2µM	n	n	n
CC(C)C[C@@H](CN1CCC[C@@H]1CN1C(=S)NC[C@@H]1Cc1ccc(O)cc1)N1C[C@H](Cc2ccc(O)cc2)N(CC2CCCCCC2)C1=S	18µM	u	n	4.5µM	18µM	16µM	18µM	18µM	8.2µM	n
Cc1ccc(C(C)C)cc1NC(=O)Nc1ccc([N+](=O)[O-])cc1	n	n	n	7.9µM	4.6µM	3.7µM	u	u	18µM	n
SMILES	HT1080 IDH1KD tx	HT1080-NT tox	HepG2 tox-1	TGFb SMAD3 inh	TDP1 cell CPT	TDP1 cell noCPT	TGFb CAGA inh	HepG2 tox-2	TGFb CCL64 inh	COP TGFb inh
O=C(Oc1c(Cl)cc(Cl)c2cccnc12)c1cccs1	21µM	21µM	n	3.5µM	16µM	u	21µM	u	u	n
O=C(/C=C/c1ccccc1[N+](=O)[O-])N1CCCCC1	n	n	n	n	u	n	x	x	x	x
CCN(CC)S(=O)(=O)c1cccc(C(=O)N[C@H](C(=O)Nc2nc3ccc(F)cc3s2)C(C)C)c1	u	n	n	7.9µM	16µM	15µM	4.1µM	u	u	n
O=C(/C=C/c1ccco1)Nc1ccc(-c2nc3ccccc3[nH]2)cc1	n	n	n	n	n	u	x	x	x	x
Cc1ccc(-n2nnnc2-c2cccnc2)cc1	n	n	n	n	n	n	x	x	x	x
Cn1c(=O)c2sccc2n2c(CCC(=O)NCc3ccccc3)nnc12	x	x	n	n	n	n	x	x	x	x
CN(C)S(=O)(=O)c1ccc(Cl)c(NC(=O)CN2CCCC2)c1	n	n	n	n	n	n	x	x	x	x
Cc1cccc(C)c1NC(=O)CSc1nc(-c2ccco2)cc(C(F)(F)F)n1	n	n	n	n	u	u	x	x	x	x
CN(c1ccc(OCC(=O)NCCc2ccccc2)cc1)S(=O)(=O)c1ccc(Cl)cc1	n	n	n	u	u	u	x	x	x	x
